Results on 39 sequences are retold here after the supplement of paper PMC6555819.

One test relates to LXRb:RXRa (NR concentration 270 nM, RXRa partner concentration 90 nM). Kind of test: PBM binding z-score (relative to random genomic background probes); higher = stronger binding; sequences stand for … in GC…GCGATTGACAGCGTAGAATGAAGG
In a few lines:
(§1)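 Binding z-scores take random background probes as their reference. They come from custom Agilent 4×180K protein-binding microarrays incubated 1 h with ligand-free nuclear receptor dimers, with antibodies against each partner (one per run) detecting binding. Scanned fluorescence was regression-normalized.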
Take AGAACGAGGGCAATGAGTTGATAACACGGGTGGC: the PBM binding z-score is -0.182.
Take ACTAGCAGGCCAAGGGTCAATCAAGATTAGTCCG: the PBM binding z-score stood at 2.96.
Same read-out and setting: the same measure for AATACAGGGTCATCGTAGGCCAGTGTACGCACAG: 4.64; for TGTCAAAGTTCAAAGGCAACGTAAGTATCCACAC: 3.86.
Sequence TGGCCTAGGTCATTGGGCCAGTATAGTACGCATC registered a PBM binding z-score of 1.44.
On the same count and under the same terms, to ATCGAAAGGTCGGCGAGGTGAGTATACACCGTTT belongs 1.9; to CCTAGTTGGTCAAGAGGTCACACACCGGATATGA, 4.58.
Sequence TCTGCTAGGTCAGCTGGTCAGCTAACGAGCTGCC yielded a PBM binding z-score of 0.287.
Regarding CCGACTGGAGCAGAAAGGTTACCATACCATCCGG, the PBM binding z-score was found to be 0.813.
CAAACTAGGTCACCTGAAGGTCAAAGTCCGCATG had a PBM binding z-score of 5.04.
Same read-out and setting: the same measure for GCCACTGGGGCATCAGCAGGTTACCATAACTTAA: 0.103; for CAGCCTAGGTCAGGGCCAATATAGGAGGAACGTT: 0.824.
CTGAGTAGGTTATGGGGCATTCAGGCAACGGTGA displayed a PBM binding z-score of 0.763.
As to CGACCAAGGTCAAAGGTCAGTGAAGAGATGACGG, the PBM binding z-score is 6.54.
In the case of ACTCGTAGGACAAAGGTCAGAGCTACGCCAGTGA, the PBM binding z-score was found to be 3.3.
GGTACGAGGGCAAGTTGATAGCAGAGTTTGATGG had a PBM binding z-score of 0.434.
For the sequence CTCGAAAGGTCGTTCTCAGGTGAGTATACCAAAC, the PBM binding z-score turned out to be 3.68.
Same read-out and setting: to AGTACAGGGTCATCGTAGGCCAGAGTACGCACAG belongs 4.07; to TCTTGTGGATCAGCAGGTTAAGAAAGCTGGCCAA, 0.0295; to TTACCAAGGTGAGCAGAGGTCGTTGATCCAACTC, 1.37.
The same measure, in the same setting: to GCGACAGGGGCATCAGCAGGTTACCATAACTTAA belongs 1.42.
In the case of TCATATAGTTAAAAGGTGAAAGTCGGTGTGGTAA, the PBM binding z-score is 1.98.
On the same count and under the same terms, to TCGAGTAGGTTAGGGGCATTCAAAATGGCGTCGA belongs 1.22.
Consider TCTCGGTGGACACGAAAGGTCAGAGCTCGACATC, for which the PBM binding z-score was determined as 3.1.
In the case of TGAATGAGGTTATAAGATCAGCGAACGTTGCAAA, the PBM binding z-score amounted to 0.765.
Same read-out and setting: to GCTTGTAGATTAAGGTTAAGAAAGACTAAGCTAA belongs 0.611; to CGAAGTAGGTCAAGGACAGTGAATCTCCGCACGC, 1.82.
The sequence ACTAGAAGGCCAAGTTTGGGTCACTCAAACAAAG gave a PBM binding z-score of 0.902.
On the same count and under the same terms, the same measure for CCTACTGGGCCACGGAAGGTCATTGATTCAGTGA: 2.25; for TCTAGTAGATCAATAGAGGTTAAGAAAGTGCGCT: 1.96; for AATACAGGGTCATCGTCGGCCAGAGTACGCACAG: 4.83.
In turn, TGAATGAGGTTATAAGATCAGGGATCGTTGCAAA returned a PBM binding z-score of 0.676.
ATAGAAAGGTCGAGGTGAGTATAGAGAAAGGGAA registered a PBM binding z-score of 2.75.
The sequence ATCTCTAGGTAAAAGTTCAGTCAATCCCGAGGAT registered a PBM binding z-score of 1.6.
On to CCTTAAGGGTCAAGGTTATAGCACGGGTGGTACG, for which the PBM binding z-score turned out to be 4.67.
On the same count and under the same terms, the same measure for CTCGAAAGGTCGTGCTCAGGTGAGTATACCAAAC: 3.45; for ACAGACAGTTGAGTGAAGGTAACTCAGCTGGACG: -0.473; for GCTGCTAGGTTAGGTTGGTCAGCTAACGGGTACG: -0.526.
Same read-out and setting: the same measure for CGTCCAAGGTCAAGGGTCAGTGAAGAGATGACGG: 5.

The subject of another test is LXRb homodimer (NR concentration 270 nM). Described as above. Summed up:
as §1
Sequence AGAACGAGGGCAATGAGTTGATAACACGGGTGGC showed a PBM binding z-score of -0.584.
ACTAGCAGGCCAAGGGTCAATCAAGATTAGTCCG had a PBM binding z-score of -0.379.
AATACAGGGTCATCGTAGGCCAGTGTACGCACAG showed a PBM binding z-score of 1.16.
Still for that read-out and setting: the same measure for TGTCAAAGTTCAAAGGCAACGTAAGTATCCACAC: 1.39; for TGGCCTAGGTCATTGGGCCAGTATAGTACGCATC: -0.839; for ATCGAAAGGTCGGCGAGGTGAGTATACACCGTTT: 0.199.
Same read-out and setting: to CCTAGTTGGTCAAGAGGTCACACACCGGATATGA belongs 0.768.
The sequence TCTGCTAGGTCAGCTGGTCAGCTAACGAGCTGCC returned a PBM binding z-score of -0.343.
Take CCGACTGGAGCAGAAAGGTTACCATACCATCCGG: the PBM binding z-score was -0.611.
Still for that read-out and setting: the same measure for CAAACTAGGTCACCTGAAGGTCAAAGTCCGCATG: 1.6; for GCCACTGGGGCATCAGCAGGTTACCATAACTTAA: -1.12.
CAGCCTAGGTCAGGGCCAATATAGGAGGAACGTT displayed a PBM binding z-score of -1.05.
Same read-out and setting: to CTGAGTAGGTTATGGGGCATTCAGGCAACGGTGA belongs -0.118; to CGACCAAGGTCAAAGGTCAGTGAAGAGATGACGG, 1.18; to ACTCGTAGGACAAAGGTCAGAGCTACGCCAGTGA, 0.607.
Regarding GGTACGAGGGCAAGTTGATAGCAGAGTTTGATGG, the PBM binding z-score was -0.129.
Same read-out and setting: the same measure for CTCGAAAGGTCGTTCTCAGGTGAGTATACCAAAC: 1.37; for AGTACAGGGTCATCGTAGGCCAGAGTACGCACAG: 1.05; for TCTTGTGGATCAGCAGGTTAAGAAAGCTGGCCAA: -0.411.
Sequence TTACCAAGGTGAGCAGAGGTCGTTGATCCAACTC returned a PBM binding z-score of -0.627.
Same read-out and setting: the same measure for GCGACAGGGGCATCAGCAGGTTACCATAACTTAA: -0.683; for TCATATAGTTAAAAGGTGAAAGTCGGTGTGGTAA: 0.21.
TCGAGTAGGTTAGGGGCATTCAAAATGGCGTCGA showed a PBM binding z-score of -0.0733.
On the same count and under the same terms, to TCTCGGTGGACACGAAAGGTCAGAGCTCGACATC belongs -0.0844; to TGAATGAGGTTATAAGATCAGCGAACGTTGCAAA, -0.436.
In turn, GCTTGTAGATTAAGGTTAAGAAAGACTAAGCTAA yielded a PBM binding z-score of -0.832.
Sequence CGAAGTAGGTCAAGGACAGTGAATCTCCGCACGC showed a PBM binding z-score of -0.179.
For the sequence ACTAGAAGGCCAAGTTTGGGTCACTCAAACAAAG, the PBM binding z-score is -0.474.
Same read-out and setting: the same measure for CCTACTGGGCCACGGAAGGTCATTGATTCAGTGA: -0.194.
On the same count and under the same terms, to TCTAGTAGATCAATAGAGGTTAAGAAAGTGCGCT belongs -0.599; to AATACAGGGTCATCGTCGGCCAGAGTACGCACAG, 1.41; to TGAATGAGGTTATAAGATCAGGGATCGTTGCAAA, -0.353.
ATAGAAAGGTCGAGGTGAGTATAGAGAAAGGGAA gave a PBM binding z-score of 0.952.
Still for that read-out and setting: the same measure for ATCTCTAGGTAAAAGTTCAGTCAATCCCGAGGAT: 1.34.
The same measure, in the same setting: the same measure for CCTTAAGGGTCAAGGTTATAGCACGGGTGGTACG: 0.683.
Same read-out and setting: to CTCGAAAGGTCGTGCTCAGGTGAGTATACCAAAC belongs 0.379.
Consider ACAGACAGTTGAGTGAAGGTAACTCAGCTGGACG, for which the PBM binding z-score was -0.26.
As to GCTGCTAGGTTAGGTTGGTCAGCTAACGGGTACG, the PBM binding z-score was -0.743.
CGTCCAAGGTCAAGGGTCAGTGAAGAGATGACGG registered a PBM binding z-score of 0.392.
